From PubChem BioAssay (NCATS)
Values joined by “and” are separate entries in the source; they are usually repeats but may differ in a detail not shown here. Equal values may be shown once. Results filed as inconclusive are left out. Active and inactive are the calls of the source. The call rests on the fitted dose curve; in most records, active means well fitted curve in the direction sought with a large enough effect; inconclusive means small, poorly fitted or top-dose-only effect, or another doubt; inactive means no such curve, though single readings can be large; an effect the other way counts as inactive or inconclusive.

Tests used:
[1] = Viability qHTS for spleen associated tyrosine kinase inhibitor (SYKi) naive MV4-11 cells (AID 1963823); further: nearly all actives have a fitted effect of over 40% in size
Outline: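 Cells: MV4-11, SYK inhibitor naive, 500 per well. Treatment: library compounds, 72 hr, 37 C, 5% CO2. Read-out: CellTiter-Glo luminescence after 10 min RT.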

[2] = Viability qHTS for spleen associated tyrosine kinase inhibitor (SYKi) drug resistant MV4-11 cells (AID 1963824); further: nearly all actives have a fitted effect of over 35% in size
Outline: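 SYK-inhibitor-resistant MV4-11 AML cells were seeded at 500 per well onto compound and cultured 72 hours (37 °C, 5% CO2). CellTiter-Glo was then added, and after 10 min at room temperature, luminescence gave viability.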

[3] = Cellular viability qHTS for adrenocortical cancer (ACC) cell line SW-13 (AID 1963989); settings: SW-13 ACC cells viability, CellTiter-Glo, 48 h; activity (max response): active compounds read low; further: nearly all actives have a fitted effect of over 65% in size;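 on activity (max response): cells grown in serum-free medium with ITS supplement; on the % scale 0 is the no-effect control and ±100 the full control effect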
Outline: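 Here, serum-free SW-13 cultures were dosed up to 46 uM. Following 48 h, ATP-dependent luminescence (CellTiter-Glo) reported viable cells, and logistic modeling produced IC50 values.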

[4] = Cellular viability qHTS for adrenocortical cancer (ACC) cell line NCI-H295R (AID 1963990); further: nearly all actives have a fitted effect of over 60% in size
Outline: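 Viability of NCI-H295R after 48 h of treatment (final up to 46 uM) measured through cellular ATP luminescence.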
Potency means the concentration at half of the fitted maximal effect.

CCCCOC(=O)c1ccc(O)cc1
inactive: Potency [1] | Potency [2] | activity (max response) [3] -18.3% | Potency [4]

CO[C@@]1(NC(=O)C(C(=O)O)c2ccc(O)cc2)C(=O)N2C(C(=O)O)=C(CSc3nnnn3C)CO[C@@H]21 (some centres undefined)
inactive: Potency [1] | Potency [2] | activity (max response) [3] 13.4% | Potency [4]

COc1ccc(S(=O)(=O)N(C(C)=O)c2ccccc2/C=C/c2cc[n+]([O-])cc2)cc1
active: Potency [1] 934 nM | Potency [2] 833 nM | Potency [3] 1120 nM | Potency [4] 1410 nM

Cn1c(=O)c2c(ncn2C)n(C)c1=O
inactive: Potency [1] | Potency [2] | activity (max response) [3] -5.31% and -10.5% | Potency [4]

CN(C)C/C=C/C(=O)Nc1cc2c(Nc3ccc(F)c(Cl)c3)ncnc2cc1O[C@H]1CCOC1
active: Potency [1] 1480 nM | Potency [2] 1860 nM | Potency [3] 891 nM | Potency [4] 7080 nM

COc1cc(N2CCN(C(C)=O)CC2)ccc1Nc1ncc(Cl)c(Nc2ccc(N3CCN(C(C)=O)CC3)cc2OC)n1
active: Potency [1] 291 nM and 372 nM | Potency [2] 366 nM and 1.05 µM | Potency [3] 25100 nM | Potency [4] 12600 nM

O=C(NCc1ccc(S(=O)(=O)c2cccc(C(F)(F)F)c2)cc1)c1cnc2[nH]ncc2c1
active: Potency [1] 11.8 nM | Potency [2] 10.5 nM | Potency [3] 28.2 nM | Potency [4] 17.8 nM

C=CC(=O)Nc1cc(Nc2nccc(-c3cn(C)c4ccccc34)n2)c(OC)cc1N(C)CCN(C)C
active: Potency [1] 1460 nM | Potency [2] 934 nM | Potency [3] 2000 nM | Potency [4] 3980 nM

CCC1C(=O)OCC1Cc1cncn1C (centres undefined)
inactive: Potency [1] | Potency [2] | activity (max response) [3] 6.41% | Potency [4]

O=C(NO)c1cnc(NC2(c3ccccc3)CC2)nc1
active: Potency [1] 5250 nM | Potency [2] 4170 nM | Potency [3] 10000 nM | Potency [4] 3980 nM

Nc1nc(N)c(-c2ccccc2)s1
inactive: Potency [1] | Potency [2] | activity (max response) [3] 6.99% | Potency [4]

CCN(CC)CCCC(C)Nc1c2ccc(Cl)cc2nc2ccc(OC)cc12 (centres undefined)
active: Potency [1] 4.22 µM and 2.82 µM | Potency [2] 2.09 µM and 3.99 µM | Potency [3] 28200 nM | Potency [4] 14100 nM

Cc1ncc(CO)c(C=O)c1O
inactive: Potency [1] | Potency [2] | activity (max response) [3] -2.89% | Potency [4]

O=C(c1ccc(F)c(F)c1Nc1ccc(I)cc1F)N1CC(O)([C@@H]2CCCCN2)C1
active: Potency [1] 326 nM and 235 nM | Potency [2] 231 nM and 296 nM | Potency [3] 12600 nM | Potency [4] 5620 nM

Nc1ccc([N+](=O)[O-])c(C(F)(F)F)c1
inactive: Potency [1] | Potency [2] | activity (max response) [3] 0.003% | Potency [4]

CNC(=O)[C@H](Cc1c[nH]c2ccccc12)NC(=O)[C@@H](CC(=O)NO)CC(C)C
active: Potency [1] 9340 nM | Potency [2] 10500 nM
inactive: activity (max response) [3] -15.7% | Potency [4]

CC(C)(C)c1nnc(NS(=O)(=O)c2ccc(N)cc2)s1
inactive: Potency [1] | Potency [2] | activity (max response) [3] -5.75% | Potency [4]

O=C(O)c1cc(O)c(O)c(O)c1
active: Potency [2] 13300 nM
inactive: Potency [1] | activity (max response) [3] -1.2% | Potency [4]

CN(C)C(=S)SC(=S)N(C)C
active: Potency [1] 1680 nM | Potency [2] 1680 nM | Potency [3] 9200 nM | Potency [4] 2310 nM

Cn1cc(-c2ccc(S(=O)(=O)n3ccc(/C=C/C(=O)Nc4ccccc4N)c3)cc2)cn1
active: Potency [1] 651 nM and 934 nM | Potency [2] 580 nM and 742 nM | Potency [3] 794 nM | Potency [4] 891 nM

FC(F)(F)c1ccc(CNc2ccc(Cc3c[nH]c4ncccc34)cn2)cc1
active: Potency [1] 259 nM and 116 nM | Potency [2] 206 nM and 291 nM | Potency [3] 10000 nM | Potency [4] 11200 nM

CS(=O)(=O)N1CCC(NC(=O)c2[nH]ncc2NC(=O)c2c(Cl)cccc2Cl)CC1
active: Potency [1] 934 nM | Potency [2] 291 nM | Potency [3] 3980 nM | Potency [4] 11200 nM

CCCCOc1cc(C(=O)OCCN(CC)CC)ccc1N
inactive: Potency [1] | Potency [2] | activity (max response) [3] -10.3% | Potency [4]

CN(Cc1ccc(/C=C/C(=O)NO)cc1)CC12CC3CC(CC(C3)C1)C2
active: Potency [1] 296 nM | Potency [2] 235 nM | Potency [3] 2240 nM | Potency [4] 447 nM

O=C1NC(=O)[C@@H](c2c[nH]c3ccccc23)[C@H]1c1cn2c3c(cccc13)CCC2
active: Potency [1] 833 nM | Potency [2] 742 nM | Potency [3] 398 nM | Potency [4] 355 nM

C=CC(=O)N1CCC[C@@H](n2nc(-c3ccc(Oc4ccccc4)cc3)c3c(N)ncnc32)C1
inactive: activity (max response) [3] 5.79% | Potency [4]
active: Potency [1] 1.64 µM and 662 nM | Potency [2] 1.3 µM and 1.18 µM

CCCCCN(CCCCC)C(=O)C(CCC(=O)O)NC(=O)c1ccc(Cl)c(Cl)c1 (centres undefined)
inactive: Potency [1] | Potency [2] | activity (max response) [3] 5.36% | Potency [4]

C[C@H]1COCCN1c1cc(C2(S(=O)(=O)C3CC3)CC2)nc(-c2ccc(NC(=S)NCCO)cc2)n1
active: Potency [1] 18.4 nM | Potency [2] 73.1 nM | Potency [3] 316 nM | Potency [4] 1120 nM

CC[C@H](CC[C@@H](C)[C@H]1CC[C@H]2[C@@H]3CC=C4C[C@@H](O)CC[C@]4(C)[C@H]3CC[C@]12C)C(C)C
inactive: Potency [1] | Potency [2] | activity (max response) [3] -11% | Potency [4]

CCO[C@@H]1OC(=O)C[C@@H]1NC(=O)[C@@H]1CCCN2C(=O)CC[C@H](NC(=O)c3nccc4ccccc34)C(=O)N12
inactive: Potency [1] | Potency [2] | activity (max response) [3] -8.71% | Potency [4]

C=CC(=O)Nc1cccc(Nc2nc(Nc3ccc(Oc4ccnc(C(=O)NC)c4)cc3)ncc2F)c1
active: Potency [1] 4.61 µM and 2.63 µM | Potency [2] 5.8 µM and 4.17 µM | Potency [3] 17800 nM | Potency [4] 17800 nM

CC(=O)NC(CS)C(=O)O (centres undefined)
inactive: Potency [1] | Potency [2] | activity (max response) [3] -2.17% | Potency [4]

CCNC(=O)Nc1ncc(-c2cc(-c3c(C)cc(OC)cc3C)nc(-c3cnccn3)n2)s1
inactive: Potency [1] | Potency [2] | activity (max response) [3] -7.82% | Potency [4]

OC[C@H]1O[C@@H](S[C@@H]2O[C@H](CO)[C@H](O)[C@H](n3cc(-c4cccc(F)c4)nn3)[C@H]2O)[C@H](O)[C@@H](n2cc(-c3cccc(F)c3)nn2)[C@H]1O
inactive: Potency [1] | Potency [2] | activity (max response) [3] 11.8% | Potency [4]

CC[C@]1(O)CC2CN(CCc3c([nH]c4ccccc34)[C@@](C(=O)OC)(c3cc4c(cc3OC)N(C)[C@H]3[C@@](O)(C(=O)OC)[C@H](OC(C)=O)[C@]5(CC)C=CCN6CC[C@]43[C@@H]65)C2)C1 (some centres undefined)
active: Potency [1] 33.2 nM | Potency [2] 65.1 nM and 33.2 nM | Potency [3] 282 nM | Potency [4] 14100 nM

O=C(O)CCc1nc(-c2ccccc2)c(-c2ccccc2)o1
inactive: Potency [1] | Potency [2] | activity (max response) [3] -11.2% | Potency [4]

NS(=O)(=O)c1cc2c(cc1Cl)NC(CC1CCCC1)NS2(=O)=O (centres undefined)
inactive: Potency [1] | Potency [2] | activity (max response) [3] 10.5% | Potency [4]

NCC1CCC(C(=O)O)CC1 (centres undefined)
inactive: Potency [1] | Potency [2] | activity (max response) [3] 10.7% | Potency [4]

O=C1c2ccccc2C(=O)C1c1ccc(Br)cc1
inactive: Potency [1] | Potency [2] | activity (max response) [3] 7.53% | Potency [4]

O=C(O)CCCc1ccccc1
inactive: Potency [1] | Potency [2] | activity (max response) [3] 16.4% | Potency [4]

Cc1ccc2c(Cl)cc(Cl)c(O)c2n1
inactive: Potency [1] | Potency [2] | activity (max response) [3] 9.37% | Potency [4]

NCCCC[C@H](N[C@@H](CCc1ccccc1)C(=O)O)C(=O)N1CCC[C@H]1C(=O)O
inactive: Potency [1] | Potency [2] | activity (max response) [3] 4.67% | Potency [4]

C[C@@H]1CCN(C(=O)[C@H](CCCN=C(N)N)NS(=O)(=O)c2cccc3c2NC[C@H](C)C3)[C@@H](C(=O)O)C1
inactive: Potency [1] | Potency [2] | activity (max response) [3] 1.57% | Potency [4]

CC(C)NCCCC1(C(N)=O)c2ccccc2-c2ccccc21
inactive: Potency [1] | Potency [2] | activity (max response) [3] 9.8% | Potency [4]

COc1ccc(S(=O)(=O)Nc2cc(-c3csc(C#N)c3)ccc2C)cc1
active: Potency [1] 83.3 nM | Potency [2] 93.4 nM | Potency [3] 63.1 nM | Potency [4] 79.4 nM

CCN1C(=O)N2Cc3cc(OC)cc(OC)c3[C@@H](C)C=C2C12CCN(Cc1cc(C)cc(C)c1)CC2
active: Potency [1] 18600 nM | Potency [2] 14800 nM | Potency [3] 28200 nM | Potency [4] 25100 nM

C[C@H]1[C@H](C)CC[C@]2(C(=O)O)CC[C@]3(C)C(=CC[C@@H]4[C@@]5(C)CC[C@H](O)C(C)(C)[C@@H]5CC[C@]43C)[C@H]12
inactive: activity (max response) [3] -4.55% | Potency [4]
active: Potency [1] 23500 nM | Potency [2] 20900 nM

NC1=N[C@@]2(c3cc(NC(=O)c4ccc(F)cn4)ccc3F)COC[C@H]2CS1
active: Potency [2] 14800 nM
inactive: Potency [1] | activity (max response) [3] -8.2% | Potency [4]

CN(C)CCNC(=O)NC[C@H]1CC[C@@H]2[C@H](O1)c1cc(C(F)(F)F)ccc1N[C@H]2c1ccccc1
active: Potency [1] 148 nM | Potency [2] 132 nM | Potency [3] 251 nM | Potency [4] 891 nM

COc1ccc(CCN2CCC(Nc3nc4ccccc4n3Cc3ccc(F)cc3)CC2)cc1
active: Potency [1] 4220 nM | Potency [2] 8410 nM | Potency [3] 20600 nM | Potency [4] 14600 nM

C[C@H](NC(=O)CCC(F)(F)F)C(=O)N[C@@H]1C(=O)N(CCO)c2ncccc2-c2ccccc21
inactive: Potency [1] | Potency [2] | activity (max response) [3] -28.7% | Potency [4]
